Data reported in PubChem BioAssay AID1159580 (chemical genetic matrix, 2015).
Out of some 5,500 compounds screened, about 2,000 (36%) were called active. Roughly 18% stayed inconclusive and do not appear here. Rule as the data show it: active = normalized growth mostly below about 0.91 (no sharp cut-off); inconclusive = no clear call, values can overlap the other calls; inactive = mostly above about 0.92. The list shows a part of the results.

Assay: chemical genetic growth profiling, strain panel (AID 1159580);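 also: tested at 20 µM; growth read once vehicle control cultures reached saturation at 30 °C; 1 = growth at the plate median or of vehicle wells; lower values mean less growth of the strain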
Conditions: S. cerevisiae deletion strains, growth OD

Measured: normalized growth

C=CCc1ccc(OC)cc1
inactive: locus YAL021C, strain ccr4, active compounds read low 0.982 | locus YAL026C, strain drs2, active compounds read low 1.03 | locus YAL030W, strain snc1, active compounds read low 1 | locus YBL061C, strain skt5, active compounds read low 1.01 | locus YBR009C, strain hhf1, active compounds read low 1.01 | locus YBR023C, strain chs3, active compounds read low 1.01 | locus YBR171W, strain sec66, active compounds read low 1.01 | locus YBR231C, strain swc5, active compounds read low 1.02 | locus YBR279W, strain paf1, active compounds read low 0.995 | locus YCL011C, strain gbp2, active compounds read low 0.988 | locus YCL016C, strain dcc1, active compounds read low 1 | locus YCL069W, strain vba3, active compounds read low 0.999 | locus YCR088W, strain abp1, active compounds read low 1.01 | locus YDL005C, strain med2, active compounds read low 1.02 | locus YDL040C, strain nat1, active compounds read low 0.999 | locus YDR001C, strain nth1, active compounds read low 1 | locus YDR069C, strain doa4, active compounds read low 1.01 | locus YDR137W, strain rgp1, active compounds read low 0.994 | locus YDR159W, strain sac3, active compounds read low 1.06 | locus YDR195W, strain ref2 1 | locus YDR297W, strain sur2, active compounds read low 1.04 | locus YDR334W, strain swr1, active compounds read low 1.01 | locus YDR335W, strain msn5, active compounds read low 0.996 | locus YDR392W, strain spt3, active compounds read low 0.919 | locus YEL003W, strain gim4, active compounds read low 1.01 | locus YEL037C, strain rad23, active compounds read low 1.01 | locus YEL061C, strain CIN8 (second series), active compounds read low 0.995 | locus YER015W, strain faa2, active compounds read low 1.01 | locus YER016W, strain bim1, active compounds read low 1.01 | locus YER111C, strain swi4, active compounds read low 1 | locus YER155C, strain BEM2 (second series), active compounds read low 1.04 | locus YFR010W, strain ubp6, active compounds read low 1.03 | locus YGL167C, strain pmr1, active compounds read low 1.01 | locus YGL173C, strain kem1, active compounds read low 1.03 | locus YGL227W, strain vid30, active compounds read low 1.01 | locus YGL240W, strain doc1, active compounds read low 1.02 | locus YGL253W, strain hxk2, active compounds read low 1.02 | locus YHR013C, strain ard1, active compounds read low 1.01 | locus YHR027C, strain rpn1, active compounds read low 1.01 | locus YHR030C, strain SLT2, active compounds read low 1 | locus YHR079C, strain IRE1, active compounds read low 0.989 | locus YHR142W, strain chs7, active compounds read low 0.992 | locus YJL092W, strain hpr5, active compounds read low 1.01 | locus YJL095W, strain BCK1 (second series), active compounds read low 1.01 | locus YJL095W, strain BCK1, active compounds read low 0.995 | locus YJL115W, strain asf1, active compounds read low 1.01 | locus YJL129C, strain trk1, active compounds read low 1.03 | locus YJL154C, strain vps35, active compounds read low 1 | locus YJL164C, strain tpk1, active compounds read low 0.98 | locus YJL166W, strain qcr8, active compounds read low 1.01 | locus YJL187C, strain SWE1, active compounds read low 0.997 | locus YJR066W, strain TOR1, active compounds read low 0.939 | locus YKL160W, strain elf1, active compounds read low 0.979 | locus YKR026C, strain gcn3, active compounds read low 1.01 | locus YKR091W, strain srl3, active compounds read low 1 | locus YLL001W, strain dnm1, active compounds read low 0.996 | locus YLL026W, active compounds read low 1.02 | locus YLL041C, strain sdh2, active compounds read low 1 | locus YLR027C, strain aat2, active compounds read low 1.02 | locus YLR113W, strain HOG1, active compounds read low 0.992 | locus YLR221C, strain rsa3, active compounds read low 1.03 | locus YLR258W, strain gsy2, active compounds read low 0.999 | locus YLR262C, strain YPT6 (second series), active compounds read low 0.992 | locus YLR320W, strain mms22, active compounds read low 1.03 | locus YLR342W, strain FKS1, active compounds read low 1.01 | locus YLR357W, strain rsc2, active compounds read low 1.01 | locus YLR370C, strain arc18, active compounds read low 0.995 | locus YLR384C, strain iki3, active compounds read low 1.01 | locus YML120C, strain ndi1, active compounds read low 0.986 | locus YMR058W, strain fet3, active compounds read low 1.02 | locus YMR125W, strain sto1, active compounds read low 0.967 | locus YMR129W, active compounds read low 1.02 | locus YMR205C, strain PFK2, active compounds read low 0.999 | locus YMR231W, strain pep5, active compounds read low 1.01 | locus YNL071W, strain lat1, active compounds read low 0.991 | locus YNL183C, strain NPR1, active compounds read low 0.909 | locus YNL209W, strain ssb2, active compounds read low 0.992 | locus YNL248C, strain rpa49, active compounds read low 0.952 | locus YNL322C, strain KRE1 (second series), active compounds read low 1 | locus YNR049C, strain mso1, active compounds read low 1 | locus YOR001W, strain rrp6, active compounds read low 1.02 | locus YOR070C, strain gyp1, active compounds read low 1.02 | locus YOR080W, strain dia2, active compounds read low 1.02 | locus YOR083W, strain WHI5, active compounds read low 0.974 | locus YOR106W, strain vam3, active compounds read low 0.988 | locus YOR231W, strain MKK1, active compounds read low 1 | locus YOR265W, strain rbl2, active compounds read low 1 | locus YOR270C, strain vph1, active compounds read low 1.04 | locus YOR290C, strain snf2, active compounds read low 0.956 | locus YPL051W, strain arl3, active compounds read low 1.01 | locus YPL078C, strain atp4, active compounds read low 0.96 | locus YPL106C, strain sse1, active compounds read low 1 | locus YPL240C, strain hsp82, active compounds read low 1.02 | locus YPL256C, strain CLN2, active compounds read low 1
